The results in this text go back to publication PMC7862700, “An all-to-all approach to the identification of sequence-specific readers for epigenetic DNA modifications on cytosine”.

What all share (assay): DAPPL (digital affinity profiling via proximity ligation, sequencing); 10 mM Tris-HCl pH 7.5, 50 mM NaCl, 1 mM DTT, 4% glycerol, room temperature, 30 min; GST-TFs on glutathione beads, 16-mer random dsDNA library, 0.1% formaldehyde crosslink after washing; high values mean tight binding
For one experiment, the target named is T1, FEV (Homo sapiens, UniProt Q99581 1-238).
T1 sequence: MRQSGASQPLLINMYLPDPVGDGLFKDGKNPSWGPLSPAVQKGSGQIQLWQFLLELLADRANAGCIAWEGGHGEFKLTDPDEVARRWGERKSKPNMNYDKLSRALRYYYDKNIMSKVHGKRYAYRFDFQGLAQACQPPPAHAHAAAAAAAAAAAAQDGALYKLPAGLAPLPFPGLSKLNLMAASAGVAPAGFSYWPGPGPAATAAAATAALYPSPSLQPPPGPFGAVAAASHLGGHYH
The note with it: protein: recombinant; tags: N-terminal GST; dsDNA, one strand shown. In a few lines: (§1)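 Human transcription factors fused to GST were expressed in yeast, captured on glutathione beads, given DNA barcodes and pooled with a GST-only negative control. Pools were incubated with 200 nmole of a 16-mer random double-stranded DNA library in Tris/NaCl/DTT/glycerol buffer at room temperature for 30 min. They were then washed, crosslinked with 0.1% formaldehyde, proximity-ligated (BsaI/T4 ligase, 1 h, 37 °C), PCR-amplified and sequenced on an Illumina NextSeq500. Binding signal is each 6-mer's read frequency for a factor divided by its frequency for the GST control.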

The target of another experiment is ETV5 (Homo sapiens, UniProt P41161 1-510). Conditions: protein: recombinant; tags: N-terminal GST; dsDNA, one strand shown. An outline of the steps: as §1
The target in the next experiment is HSF1 (Homo sapiens, UniProt Q00613 1-529). Conditions: protein: recombinant; tags: N-terminal GST; chain copies: 3; dsDNA, one strand shown. In a few lines: as §1
Another experiment concerns the target T2, SPIC (Homo sapiens, UniProt Q8N5J4 1-248).
T2 sequence: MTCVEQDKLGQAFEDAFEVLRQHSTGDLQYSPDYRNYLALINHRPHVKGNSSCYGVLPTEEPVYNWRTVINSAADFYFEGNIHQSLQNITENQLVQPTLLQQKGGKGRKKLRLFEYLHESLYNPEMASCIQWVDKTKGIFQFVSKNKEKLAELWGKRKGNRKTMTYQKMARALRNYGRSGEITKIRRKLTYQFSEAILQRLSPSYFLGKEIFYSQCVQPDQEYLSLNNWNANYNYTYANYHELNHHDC
Conditions: protein: recombinant; tags: N-terminal GST; dsDNA, one strand shown. In a few lines: as §1

A further experiment concerns the target ELF4 (Homo sapiens, UniProt Q99607 1-663). The note with it: protein: recombinant; tags: N-terminal GST; dsDNA, one strand shown. An outline of the steps: as §1
Another experiment has as its target T3, ELK4 (Homo sapiens, UniProt P28324-2 1-405).
T3 sequence: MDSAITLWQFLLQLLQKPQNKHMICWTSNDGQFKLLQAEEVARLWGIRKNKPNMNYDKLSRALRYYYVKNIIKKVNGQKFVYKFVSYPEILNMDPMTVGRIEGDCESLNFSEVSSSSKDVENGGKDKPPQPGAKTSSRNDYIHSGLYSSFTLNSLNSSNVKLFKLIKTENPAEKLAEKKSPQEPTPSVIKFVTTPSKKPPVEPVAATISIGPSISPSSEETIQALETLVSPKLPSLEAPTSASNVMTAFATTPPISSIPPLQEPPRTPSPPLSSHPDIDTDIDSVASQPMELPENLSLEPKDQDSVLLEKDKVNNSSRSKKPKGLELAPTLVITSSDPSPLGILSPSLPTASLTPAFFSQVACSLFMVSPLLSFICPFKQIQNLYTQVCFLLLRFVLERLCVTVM
The note with it: protein: recombinant; tags: N-terminal GST; dsDNA, one strand shown. In a few lines:
as §1

Another experiment concerns the target T4, ETV2 (Homo sapiens, UniProt O00321 1-342).
T4 sequence: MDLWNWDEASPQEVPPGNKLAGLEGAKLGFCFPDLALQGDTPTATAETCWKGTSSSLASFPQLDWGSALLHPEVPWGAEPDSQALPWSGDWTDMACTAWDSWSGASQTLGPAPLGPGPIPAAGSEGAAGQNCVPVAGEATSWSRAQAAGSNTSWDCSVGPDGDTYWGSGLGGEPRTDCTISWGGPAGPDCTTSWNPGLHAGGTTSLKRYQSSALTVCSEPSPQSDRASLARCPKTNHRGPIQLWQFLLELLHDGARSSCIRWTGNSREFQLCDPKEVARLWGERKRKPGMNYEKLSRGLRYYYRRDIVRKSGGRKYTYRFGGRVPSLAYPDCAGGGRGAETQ
Conditions: protein: recombinant; tags: N-terminal GST; dsDNA, one strand shown. In a few lines:
as §1

The target in the next experiment is T5, ELF3 (Homo sapiens, UniProt P78545 1-371).
T5 sequence: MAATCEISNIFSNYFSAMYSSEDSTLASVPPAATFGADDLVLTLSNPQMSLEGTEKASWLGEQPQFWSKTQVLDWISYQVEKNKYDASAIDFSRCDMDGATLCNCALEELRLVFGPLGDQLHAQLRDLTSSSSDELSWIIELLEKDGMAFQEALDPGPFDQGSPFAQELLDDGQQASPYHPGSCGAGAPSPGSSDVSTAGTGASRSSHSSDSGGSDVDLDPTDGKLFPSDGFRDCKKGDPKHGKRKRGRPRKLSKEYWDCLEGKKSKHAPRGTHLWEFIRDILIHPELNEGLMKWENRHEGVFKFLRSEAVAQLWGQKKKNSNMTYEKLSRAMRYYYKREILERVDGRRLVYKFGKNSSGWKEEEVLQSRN
The note with it: protein: recombinant; tags: N-terminal GST; dsDNA, one strand shown. An outline of the steps:
as §1

The next experiment addresses CRX (Homo sapiens, UniProt O43186 1-299). Conditions: protein: recombinant; tags: N-terminal GST; dsDNA, one strand shown. An outline of the steps: as §1
The target in a further experiment is ETV1 (Homo sapiens, UniProt P50549 1-477). Conditions: protein: recombinant; tags: N-terminal GST; dsDNA, one strand shown. In a few lines:
as §1

In another experiment the target is T6, ERF (Homo sapiens, UniProt P50548 1-548).
T6 sequence: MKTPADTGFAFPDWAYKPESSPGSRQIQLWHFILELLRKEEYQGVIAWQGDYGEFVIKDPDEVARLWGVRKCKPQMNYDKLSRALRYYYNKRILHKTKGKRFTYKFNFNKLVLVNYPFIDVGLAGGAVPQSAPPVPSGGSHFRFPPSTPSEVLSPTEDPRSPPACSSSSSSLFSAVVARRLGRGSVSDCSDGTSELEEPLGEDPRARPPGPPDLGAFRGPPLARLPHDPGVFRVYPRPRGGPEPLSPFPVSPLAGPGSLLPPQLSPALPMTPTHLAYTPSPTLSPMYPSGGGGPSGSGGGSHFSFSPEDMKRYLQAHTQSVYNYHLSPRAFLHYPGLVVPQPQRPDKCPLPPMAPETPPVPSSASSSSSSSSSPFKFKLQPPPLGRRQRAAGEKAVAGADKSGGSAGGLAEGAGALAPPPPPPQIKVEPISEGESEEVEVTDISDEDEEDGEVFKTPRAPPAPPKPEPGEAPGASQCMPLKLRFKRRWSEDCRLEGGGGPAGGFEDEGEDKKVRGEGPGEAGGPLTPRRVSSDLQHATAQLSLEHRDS
The note with it: protein: recombinant; tags: N-terminal GST; dsDNA, one strand shown. In a few lines:
as §1

For a further experiment, the target named is T7, ETV3L (Homo sapiens, UniProt Q6ZN32 1-361).
T7 sequence: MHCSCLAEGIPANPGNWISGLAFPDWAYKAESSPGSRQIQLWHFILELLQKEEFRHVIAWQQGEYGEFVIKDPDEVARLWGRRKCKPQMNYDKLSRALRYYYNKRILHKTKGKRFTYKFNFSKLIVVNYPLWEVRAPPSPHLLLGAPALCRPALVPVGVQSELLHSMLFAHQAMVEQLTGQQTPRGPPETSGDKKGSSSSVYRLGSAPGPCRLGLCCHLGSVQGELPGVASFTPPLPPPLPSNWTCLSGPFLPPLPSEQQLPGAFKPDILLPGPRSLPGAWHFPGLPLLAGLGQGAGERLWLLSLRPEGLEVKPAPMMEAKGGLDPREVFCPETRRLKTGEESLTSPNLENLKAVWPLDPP
Conditions: protein: recombinant; tags: N-terminal GST; dsDNA, one strand shown. In a few lines: as §1

The target in a further experiment is T8, ETS2 (Homo sapiens, UniProt P15036 1-469).
T8 sequence: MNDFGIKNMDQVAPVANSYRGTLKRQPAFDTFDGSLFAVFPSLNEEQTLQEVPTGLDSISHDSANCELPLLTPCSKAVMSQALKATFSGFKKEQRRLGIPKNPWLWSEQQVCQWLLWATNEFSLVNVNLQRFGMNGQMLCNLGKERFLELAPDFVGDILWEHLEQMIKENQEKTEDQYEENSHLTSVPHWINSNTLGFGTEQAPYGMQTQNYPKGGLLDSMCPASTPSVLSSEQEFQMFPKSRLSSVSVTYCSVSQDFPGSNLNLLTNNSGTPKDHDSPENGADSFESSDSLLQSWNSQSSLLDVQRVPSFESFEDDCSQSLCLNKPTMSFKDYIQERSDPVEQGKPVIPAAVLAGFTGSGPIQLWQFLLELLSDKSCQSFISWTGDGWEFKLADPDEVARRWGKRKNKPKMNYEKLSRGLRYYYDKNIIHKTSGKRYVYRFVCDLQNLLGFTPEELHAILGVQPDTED
The note with it: protein: recombinant; tags: N-terminal GST; dsDNA, one strand shown. An outline of the steps: as §1

The target in a further experiment is T9, SPDEF (Homo sapiens, UniProt O95238 1-335).
T9 sequence: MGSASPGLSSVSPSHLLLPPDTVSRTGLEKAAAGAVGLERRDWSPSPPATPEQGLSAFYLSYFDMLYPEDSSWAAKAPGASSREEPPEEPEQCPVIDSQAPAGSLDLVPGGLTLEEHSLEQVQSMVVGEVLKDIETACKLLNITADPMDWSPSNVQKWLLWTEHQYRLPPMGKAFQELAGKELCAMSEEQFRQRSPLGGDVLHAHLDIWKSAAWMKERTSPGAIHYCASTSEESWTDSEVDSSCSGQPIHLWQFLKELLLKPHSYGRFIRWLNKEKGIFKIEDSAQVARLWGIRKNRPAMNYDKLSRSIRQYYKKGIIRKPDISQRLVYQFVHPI
Conditions: protein: recombinant; tags: N-terminal GST; dsDNA, one strand shown. An outline of the steps: as §1

The target in another experiment is T10, ETV7 (Homo sapiens, UniProt Q9Y603 1-341).
T10 sequence: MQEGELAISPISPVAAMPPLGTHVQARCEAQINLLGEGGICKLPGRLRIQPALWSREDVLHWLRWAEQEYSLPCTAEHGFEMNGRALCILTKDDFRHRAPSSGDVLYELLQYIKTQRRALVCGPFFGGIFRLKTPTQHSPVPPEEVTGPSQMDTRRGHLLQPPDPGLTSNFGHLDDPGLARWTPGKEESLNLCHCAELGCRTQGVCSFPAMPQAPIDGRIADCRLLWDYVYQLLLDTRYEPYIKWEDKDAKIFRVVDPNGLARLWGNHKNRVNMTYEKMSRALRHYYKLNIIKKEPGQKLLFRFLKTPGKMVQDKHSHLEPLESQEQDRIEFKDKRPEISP
Conditions: protein: recombinant; tags: N-terminal GST; dsDNA, one strand shown. An outline of the steps: as §1

In a further experiment the target is T11, ELF5 (Homo sapiens, UniProt Q9UKW6-2 1-255).
T11 sequence: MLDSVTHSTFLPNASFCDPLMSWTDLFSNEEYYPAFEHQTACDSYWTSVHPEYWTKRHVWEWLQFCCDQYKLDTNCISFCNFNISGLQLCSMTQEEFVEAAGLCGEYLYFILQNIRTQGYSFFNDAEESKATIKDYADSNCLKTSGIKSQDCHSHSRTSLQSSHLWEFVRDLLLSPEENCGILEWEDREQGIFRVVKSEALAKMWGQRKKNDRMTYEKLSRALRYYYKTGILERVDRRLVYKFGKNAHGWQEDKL
The note with it: protein: recombinant; tags: N-terminal GST; dsDNA, one strand shown. In a few lines:
as §1

The next experiment has as its target T12, ETV3 (Homo sapiens, UniProt P41162-2 1-143).
T12 sequence: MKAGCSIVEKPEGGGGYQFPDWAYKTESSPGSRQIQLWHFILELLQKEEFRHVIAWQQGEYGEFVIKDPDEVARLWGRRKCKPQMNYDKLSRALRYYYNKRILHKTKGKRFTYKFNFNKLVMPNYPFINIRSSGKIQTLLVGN
The note with it: protein: recombinant; tags: N-terminal GST; dsDNA, one strand shown. An outline of the steps: as §1

Another experiment deals with ETV6 (Homo sapiens, UniProt P41212 1-452). The note with it: protein: recombinant; tags: N-terminal GST; dsDNA, one strand shown. An outline of the steps: as §1
ETV6, sequence (P41212 whole entry): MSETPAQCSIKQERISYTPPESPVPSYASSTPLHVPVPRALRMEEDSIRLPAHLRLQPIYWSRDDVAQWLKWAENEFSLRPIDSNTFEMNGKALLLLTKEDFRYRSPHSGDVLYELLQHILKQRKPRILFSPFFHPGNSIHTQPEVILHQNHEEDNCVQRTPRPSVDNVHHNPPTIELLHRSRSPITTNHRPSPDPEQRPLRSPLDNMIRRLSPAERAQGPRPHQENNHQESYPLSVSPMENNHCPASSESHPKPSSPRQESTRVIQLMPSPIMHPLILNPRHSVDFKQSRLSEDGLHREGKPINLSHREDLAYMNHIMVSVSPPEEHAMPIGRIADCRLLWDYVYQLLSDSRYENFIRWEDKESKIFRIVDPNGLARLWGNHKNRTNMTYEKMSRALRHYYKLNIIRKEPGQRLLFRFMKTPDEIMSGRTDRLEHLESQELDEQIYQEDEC

ETV1, sequence (P50549 whole entry): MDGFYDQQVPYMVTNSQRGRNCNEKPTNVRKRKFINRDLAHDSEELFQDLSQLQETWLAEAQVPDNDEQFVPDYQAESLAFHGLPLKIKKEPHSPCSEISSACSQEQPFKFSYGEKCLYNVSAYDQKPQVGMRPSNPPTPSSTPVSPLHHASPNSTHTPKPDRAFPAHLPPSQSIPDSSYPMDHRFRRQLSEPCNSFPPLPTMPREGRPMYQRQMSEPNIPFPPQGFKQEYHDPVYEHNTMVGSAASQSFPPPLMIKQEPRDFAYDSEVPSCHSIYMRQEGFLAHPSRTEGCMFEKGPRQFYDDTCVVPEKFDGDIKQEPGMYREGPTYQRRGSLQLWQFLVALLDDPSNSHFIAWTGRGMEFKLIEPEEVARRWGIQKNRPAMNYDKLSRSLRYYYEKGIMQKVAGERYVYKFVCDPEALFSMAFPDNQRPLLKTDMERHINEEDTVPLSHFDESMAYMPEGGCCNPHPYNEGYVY
HSF1, sequence (Q00613 whole entry): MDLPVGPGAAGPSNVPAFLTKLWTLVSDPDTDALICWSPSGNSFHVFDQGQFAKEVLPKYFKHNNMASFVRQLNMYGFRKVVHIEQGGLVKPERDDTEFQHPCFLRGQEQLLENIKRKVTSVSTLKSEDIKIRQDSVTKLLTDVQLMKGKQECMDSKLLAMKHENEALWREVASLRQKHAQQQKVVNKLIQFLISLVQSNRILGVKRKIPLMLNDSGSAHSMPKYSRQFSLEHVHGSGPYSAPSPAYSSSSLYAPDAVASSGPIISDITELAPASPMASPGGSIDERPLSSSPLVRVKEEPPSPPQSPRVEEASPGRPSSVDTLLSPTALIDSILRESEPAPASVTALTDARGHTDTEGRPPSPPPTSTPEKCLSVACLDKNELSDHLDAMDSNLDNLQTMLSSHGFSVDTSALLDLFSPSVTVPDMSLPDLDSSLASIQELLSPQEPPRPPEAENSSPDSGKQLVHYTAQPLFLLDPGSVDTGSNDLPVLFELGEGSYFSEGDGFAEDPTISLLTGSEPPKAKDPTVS
CRX, sequence (O43186 whole entry): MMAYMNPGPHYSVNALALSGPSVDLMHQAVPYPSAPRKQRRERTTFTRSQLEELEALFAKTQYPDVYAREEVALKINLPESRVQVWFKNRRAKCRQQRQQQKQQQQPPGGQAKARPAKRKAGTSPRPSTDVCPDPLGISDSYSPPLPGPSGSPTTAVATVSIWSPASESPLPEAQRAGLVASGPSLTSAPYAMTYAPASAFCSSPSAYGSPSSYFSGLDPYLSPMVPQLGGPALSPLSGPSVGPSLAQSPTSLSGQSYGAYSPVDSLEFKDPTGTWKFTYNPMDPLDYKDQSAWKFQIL
ELF4, sequence (Q99607 whole entry): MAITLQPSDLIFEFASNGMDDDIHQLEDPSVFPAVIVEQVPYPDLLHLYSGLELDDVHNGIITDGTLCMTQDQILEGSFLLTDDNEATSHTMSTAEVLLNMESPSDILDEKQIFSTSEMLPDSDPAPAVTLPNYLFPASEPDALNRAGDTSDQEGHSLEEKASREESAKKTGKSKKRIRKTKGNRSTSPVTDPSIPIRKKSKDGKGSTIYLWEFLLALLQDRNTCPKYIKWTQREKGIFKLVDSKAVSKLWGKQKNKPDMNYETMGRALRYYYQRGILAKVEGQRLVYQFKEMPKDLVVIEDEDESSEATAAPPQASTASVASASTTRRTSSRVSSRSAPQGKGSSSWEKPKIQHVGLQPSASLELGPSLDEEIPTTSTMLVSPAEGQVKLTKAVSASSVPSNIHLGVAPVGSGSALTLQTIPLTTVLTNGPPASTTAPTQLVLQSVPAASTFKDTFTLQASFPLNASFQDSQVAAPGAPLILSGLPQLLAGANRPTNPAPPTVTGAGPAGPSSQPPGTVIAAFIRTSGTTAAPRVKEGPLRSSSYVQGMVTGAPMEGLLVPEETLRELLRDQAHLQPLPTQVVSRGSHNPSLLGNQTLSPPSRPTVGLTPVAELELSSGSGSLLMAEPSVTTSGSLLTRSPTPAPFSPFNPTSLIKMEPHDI
ETV5, sequence (P41161 whole entry): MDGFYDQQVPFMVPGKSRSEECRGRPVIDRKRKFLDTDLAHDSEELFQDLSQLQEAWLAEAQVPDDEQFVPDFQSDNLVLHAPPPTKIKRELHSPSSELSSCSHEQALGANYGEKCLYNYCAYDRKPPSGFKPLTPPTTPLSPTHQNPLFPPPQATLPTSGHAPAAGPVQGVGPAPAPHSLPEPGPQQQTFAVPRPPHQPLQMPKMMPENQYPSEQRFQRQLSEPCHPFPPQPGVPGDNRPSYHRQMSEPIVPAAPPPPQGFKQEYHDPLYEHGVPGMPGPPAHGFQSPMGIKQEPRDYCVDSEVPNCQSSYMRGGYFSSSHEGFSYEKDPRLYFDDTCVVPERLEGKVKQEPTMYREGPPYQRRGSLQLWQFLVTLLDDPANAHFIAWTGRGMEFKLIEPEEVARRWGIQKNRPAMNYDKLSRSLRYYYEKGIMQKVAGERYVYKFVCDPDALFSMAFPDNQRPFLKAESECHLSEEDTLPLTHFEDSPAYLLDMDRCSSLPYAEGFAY

Consider CTCTGC, for which the binding signal was 1.5 fold enrichment (6-mer frequency, TF over GST control) with FEV; 1.49 fold enrichment (6-mer frequency, TF over GST control) in the experiment with ETV5; 1.25 fold enrichment (6-mer frequency, TF over GST control) in the experiment with HSF1; 1.55 fold enrichment (6-mer frequency, TF over GST control) in the experiment with SPIC; 1.61 fold enrichment (6-mer frequency, TF over GST control) with ELF4; 1.86 fold enrichment (6-mer frequency, TF over GST control) with ELK4. The binding signal was 1.43 fold enrichment (6-mer frequency, TF over GST control) with ETV2; 1.56 fold enrichment (6-mer frequency, TF over GST control) in the experiment with ELF3; 1.2 fold enrichment (6-mer frequency, TF over GST control) in the experiment with CRX; 1.64 fold enrichment (6-mer frequency, TF over GST control) in the experiment with ETV1; 1.56 fold enrichment (6-mer frequency, TF over GST control) with ERF; 1.52 fold enrichment (6-mer frequency, TF over GST control) with ETV3L. For the same sequence, the binding signal is 1.54 fold enrichment (6-mer frequency, TF over GST control) in the experiment with ETS2; 1.4 fold enrichment (6-mer frequency, TF over GST control) with SPDEF; 1.27 fold enrichment (6-mer frequency, TF over GST control) in the experiment with ETV7; 1.34 fold enrichment (6-mer frequency, TF over GST control) with ELF5; 1.5 fold enrichment (6-mer frequency, TF over GST control) in the experiment with ETV3; 1.27 fold enrichment (6-mer frequency, TF over GST control) with ETV6.
